Assay [1] deals with Estrogen-related receptor gamma (Homo sapiens) (UniProt P62508). Put plainly: ATG_ERRg_TRANS: Attagene TRANS-FACTORIAL HepG2 Assay for human Estrogen-Related Receptor gamma (ERRg) (AID 2282977; active means hit-call score of the fitted dose curve at least 0.9, where 1 is the maximum;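 further: hits increase reporter signal over DMSO so potencies reflect activators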). The following applies: HepG2 Attagene TRANS reporter, ERRg transactivation. Summed up:
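Induction of reporter transcripts through a chimeric NR-Gal4 protein is quantified in transfected human HepG2 liver cells after 24 h chemical exposure, using RT-PCR with capillary electrophoresis detection and DMSO as baseline.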

The target of assay [2] is Glucocorticoid receptor (Homo sapiens) (UniProt P04150). Put plainly: ATG_GR_TRANS: Attagene TRANS-FACTORIAL HepG2 Assay for human Glucocorticoid Receptor (GR) (AID 2282978; active means hit-call score of the fitted dose curve at least 0.9, where 1 is the maximum;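 further: activators score as hits since higher reporter transcript over DMSO is fitted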). The note with it: HepG2 Attagene TRANS GR reporter, mRNA transcription. The procedure, abridged:
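HepG2 cells transiently transfected with multiplexed reporter units in which chimeric NR-GAL4 proteins drive GAL4-UAS reporters; 24 h compound exposure. Reporter mRNA measured by RT-PCR, 6-FAM labelling, HpaI digestion and capillary electrophoresis; gain-of-signal fitted versus DMSO.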

Assay [3] addresses Bile acid receptor (Homo sapiens) (UniProt Q96RI1). As to the kind of experiment: ATG_FXR_TRANS: Attagene TRANS-FACTORIAL HepG2 Assay for Farnesoid X Receptor (FXR) (AID 2282979; active means hit-call score of the fitted dose curve at least 0.9, where 1 is the maximum;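 further: hits raise reporter mRNA above DMSO so AC50 marks FXR activation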). The following applies: HepG2 Attagene TRANS FXR-GAL4 reporter transcription. Summed up: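 HepG2 cells were transiently transfected with GAL4-UAS reporters driven by chimeric NR-Gal4 proteins and dosed for 24 h. Reporter mRNA was quantified by RT-PCR, fluorescent labelling, HpaI digestion and capillary electrophoresis, with gain of signal scored versus DMSO.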

The target in assay [4] is Oxysterols receptor LXR-alpha (Homo sapiens) (UniProt Q13133). As to the kind of experiment: ATG_LXRa_TRANS: Attagene TRANS-FACTORIAL HepG2 Assay for human Liver X Receptor alpha (LXRa) (AID 2282980; active means hit-call score of the fitted dose curve at least 0.9, where 1 is the maximum). The following applies: HepG2 Attagene TRANS reporter, LXRa transactivation. Summed up:
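HepG2 cells transiently transfected with GAL4-UAS reporter units for chimeric NR-Gal4 proteins, exposed to chemicals for 24 h. Reporter mRNA quantified by RT-PCR and capillary electrophoresis; gain of signal fitted relative to DMSO.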

For assay [5], the target named is Oxysterols receptor LXR-beta (Homo sapiens) (UniProt P55055). Put plainly: ATG_LXRb_TRANS: Attagene TRANS-FACTORIAL HepG2 Assay for human Liver X Receptor beta (LXRb) (AID 2282981; active means hit-call score of the fitted dose curve at least 0.9, where 1 is the maximum). The following applies: HepG2 Attagene TRANS GAL4-LXRb reporter, mRNA. The procedure, abridged:
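Measures induction of a Gal4-driven reporter transcript in HepG2 cells expressing an exogenous LXRb-Gal4 fusion. Cells are exposed to compound for 24 h before RNA isolation and RT-PCR with capillary electrophoresis detection.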

The target in assay [6] is Hepatocyte nuclear factor 4-alpha (Homo sapiens) (UniProt P41235). As to the kind of experiment: ATG_HNF4a_TRANS: Attagene TRANS-FACTORIAL HepG2 Assay for human Hepatocyte Nuclear Factor 4 alpha (HNF4a) (AID 2282982; active means hit-call score of the fitted dose curve at least 0.9, where 1 is the maximum). The note with it: HepG2 HNF4a transactivation reporter, mRNA readout. The procedure, abridged: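 In this trans-factorial format, a chimeric HNF4a-GAL4 fusion drives a GAL4-UAS reporter in transfected HepG2 liver cells. After 24 h treatment, reporter mRNA induction is measured by RT-PCR with capillary electrophoresis, relative to DMSO.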
Hepatocyte nuclear factor 4-alpha (Homo sapiens), sequence (P41235 whole entry, looked up, the tested form may be a part): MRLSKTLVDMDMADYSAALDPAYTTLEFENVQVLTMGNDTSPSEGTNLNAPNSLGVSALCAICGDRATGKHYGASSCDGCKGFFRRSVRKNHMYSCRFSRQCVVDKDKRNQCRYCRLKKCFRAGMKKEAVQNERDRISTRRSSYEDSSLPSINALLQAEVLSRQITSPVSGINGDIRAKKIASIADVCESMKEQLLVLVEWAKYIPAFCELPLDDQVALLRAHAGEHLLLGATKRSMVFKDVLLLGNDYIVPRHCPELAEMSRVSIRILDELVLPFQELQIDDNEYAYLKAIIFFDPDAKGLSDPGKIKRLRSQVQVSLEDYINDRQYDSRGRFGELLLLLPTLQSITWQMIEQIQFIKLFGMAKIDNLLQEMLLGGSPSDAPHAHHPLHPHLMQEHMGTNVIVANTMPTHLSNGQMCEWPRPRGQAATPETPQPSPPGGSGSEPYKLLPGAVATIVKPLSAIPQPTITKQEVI

A short description of assay [7]: ATG_M_32_TRANS: Attagene TRANS-FACTORIAL HepG2 Assay for M32 Transcription Factor (Internal Marker) (AID 2282984; active means hit-call score of the fitted dose curve at least 0.9, where 1 is the maximum). The following applies: HepG2 Attagene TRANS M32 internal marker reporter. The procedure, abridged:
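After 24 h dosing of transfected HepG2 cells, total RNA was reverse-transcribed, reporter sequences PCR-amplified, 6-FAM labelled by primer extension and HpaI-digested before capillary electrophoresis. Signal increase over DMSO was fitted.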

For assay [8], the target named is Nuclear receptor subfamily 4 group A member 2 (Homo sapiens) (UniProt P43354). Put plainly: ATG_NURR1_TRANS: Attagene TRANS-FACTORIAL HepG2 Assay for human Nuclear Receptor Related Protein 1 (NURR1) (AID 2282985; active means hit-call score of the fitted dose curve at least 0.9, where 1 is the maximum). The note with it: HepG2 Attagene TRANS reporter, mRNA readout. Summed up: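 Chimeric NR-Gal4 fusion activity measured in HepG2 after 24 h treatment. Reporter transcripts detected by RT-PCR and capillary electrophoresis fluorescence; positive-direction curve fitting against DMSO.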

In assay [9] the target is Transcriptional activator Myb (Homo sapiens) (UniProt P10242). Put plainly: ATG_Myb_CIS: Attagene CIS-FACTORIAL HepG2 Assay for human Myeloblastosis (Myb) Proto-Oncogene Transcription Factor (AID 2282986). The following applies: HepG2 Attagene CIS-FACTORIAL Myb reporter transcription; actives raise or lower the signal. The procedure, abridged:
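HepG2 cells were transiently transfected with cis-regulated multiple reporter transcription units reflecting endogenous Myb activity, then exposed to compound for 24 hours. Reporter mRNA was measured by RT-PCR with capillary electrophoresis; bidirectional fitting versus DMSO baseline.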

For assay [10], the target named is Nuclear respiratory factor 1 (Homo sapiens) (UniProt Q16656). Put plainly: ATG_NRF1_CIS: Attagene CIS-FACTORIAL HepG2 Assay for human Nuclear Respiratory Factor 1 (NRF1) Orphan Gene (AID 2282987). The following applies: HepG2 NRF1 cis-element reporter, Attagene multiplex; actives raise or lower the signal. Summed up:
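HepG2 cells transiently transfected with multiple reporter transcription units under cis-regulatory promoter control, so endogenous transcription-factor activity is read. After 24 h compound exposure, reporter mRNA quantified by RT-PCR, fluorescent labelling, HpaI digestion and capillary electrophoresis; bidirectional fitting versus DMSO.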

Assay [11] can be described thus: ATG_Oct_MLP_CIS: Attagene CIS-FACTORIAL HepG2 Assay for human Octamer-Binding Transcription Factor (Oct) (AID 2282993). The note with it: HepG2 Attagene cis-factorial Oct reporter, mRNA; actives raise or lower the signal. The procedure, abridged:
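HepG2 cells transiently transfected with cis-promoter-driven multiplexed reporter transcription units, dosed for 24 h. Reporter mRNA quantified by RT-PCR, fluorescent labelling, HpaI digestion and capillary electrophoresis; bidirectional fits versus DMSO baseline.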

In assay [12] the target is Cellular tumor antigen p53 (Homo sapiens) (UniProt P04637). As to the kind of experiment: ATG_p53_CIS: Attagene CIS-FACTORIAL HepG2 Assay for human p53 Transcription Factor (AID 2282994). The note with it: HepG2 p53 cis-element reporter, Attagene mRNA; actives raise or lower the signal. The procedure, abridged:
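Read-out: reporter mRNA by RT-PCR plus capillary electrophoresis with fluorescence detection. Human HepG2 liver cells carried transfected multi-reporter cis-element constructs, dosed 24 h. Gain or loss of signal fitted bidirectionally against DMSO control.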

Assay [13] in a line: BSK_3C_TissueFactor: BioMAP Diversity Plus: 3C Assay for Tissue Factor Biomarker Activity (AID 2282997). The note with it: BioMAP 3C HUVEC, tissue factor biomarker readout; actives raise or lower the signal. The procedure, abridged:
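Tissue Factor measured by ELISA, 24 h after treatment of primary HUVEC in the BioMAP 3C setting.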

The nature of assay [14]: BSK_3C_uPAR: BioMAP Diversity Plus: 3C Assay for Urokinase-type plasminogen activator receptor (uPAR) Biomarker Activity (AID 2282998). The following applies: BioMAP 3C HUVEC, uPAR biomarker ELISA; actives raise or lower the signal. The procedure, abridged:
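Human umbilical vein endothelial primary cells were exposed to test chemical for 24 h. Cell-surface uPAR was then quantified by ELISA, and responses were fitted bidirectionally against DMSO as negative control and baseline.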

Assay [15] in a line: BSK_3C_VCAM1: BioMAP Diversity Plus: 3C Assay for Vascular cell adhesion molecule 1 (VCAM1) Biomarker Activity (AID 2282999). The note with it: BioMAP 3C HUVEC, VCAM1 ELISA, cytokine-stimulated; actives raise or lower the signal. The procedure, abridged: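 Vascular primary endothelium (human umbilical vein) was exposed to chemicals and assayed 24 h later. VCAM-1 levels came from ELISA, with DMSO serving as baseline for bidirectional fitting.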
(An ELISA detects its analyte on a solid surface through an enzyme-linked reagent.)

A short description of assay [16]: ATG_GAL4_TRANS: Attagene TRANS-FACTORIAL HepG2 Assay for GAL4 (Internal Marker) (AID 2282976; active means hit-call score of the fitted dose curve at least 0.9, where 1 is the maximum). The note with it: HepG2 Attagene TRANS GAL4 internal marker reporter. The procedure, abridged: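 Background-control readout: GAL4-UAS reporter transcript in transiently transfected HepG2 cells after 24 h compound exposure. Measured by RT-PCR, 6-FAM primer extension, HpaI digest and capillary electrophoresis; gain-of-signal fit versus DMSO.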

A short description of assay [17]: ATG_M_06_TRANS: Attagene TRANS-FACTORIAL HepG2 Assay for M06 Transcription Factor (Internal Marker) (AID 2282983; active means hit-call score of the fitted dose curve at least 0.9, where 1 is the maximum). The following applies: HepG2 Attagene TRANS M06 internal marker reporter. The procedure, abridged: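 mRNA levels of a reporter transcript, quantified as FAM fluorescence on capillary electrophoresis, served as readout. HepG2 cells expressing exogenous GAL4-chimera reporter constructs were exposed for 24 h. Gain of signal over DMSO was evaluated.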

Assay [18] in a line: ATG_NFI_CIS: Attagene CIS-FACTORIAL HepG2 Assay for human Nuclear Factor I (NFI) (AID 2282989). The following applies: HepG2 cis-regulatory reporter, NFI response element transcription; actives raise or lower the signal. Summed up:
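HepG2 cells transiently transfected with cis-element-driven multiplexed reporter transcription units, dosed for 24 h. Reporter mRNA quantified by RT-PCR, fluorescent labelling, HpaI digestion and capillary electrophoresis; bidirectional fit versus DMSO baseline.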

The target in assay [19] is Myc proto-oncogene protein (Homo sapiens) (UniProt P01106). Put plainly: ATG_Myc_CIS: Attagene CIS-FACTORIAL HepG2 Assay for human Myelocytomatosis (Myc) Proto-Oncogene Transcription Factor (AID 2282990). The following applies: HepG2, Attagene cis-reporter transcription factor activity; actives raise or lower the signal. Summed up: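 Multiplexed cis-reporter transcription in HepG2 cells after 24 h chemical treatment. Reporter mRNA measured by RT-PCR and capillary electrophoresis fluorescence; activity fitted bidirectionally against DMSO control.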

A short description of assay [20]: ATG_NRF2_ARE_CIS: Attagene CIS-FACTORIAL HepG2 Assay for human Nuclear Factor Erythroid 2 Related Factor 2 (NFR2) response to Antioxidant Response Elements (ARE) (AID 2282992). The following applies: HepG2 Attagene ARE/NRF2 reporter, transcription factor activity; actives raise or lower the signal. The procedure, abridged: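 Readout: reporter mRNA quantified by RT-PCR plus FAM-labelled primer extension, HpaI digestion and capillary electrophoresis, 24 h after dosing transfected HepG2 cells. Gain or loss of signal is fitted bidirectionally against DMSO baseline.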

By AC50 is commonly meant the concentration at which the activity in the assay is half-maximal.

Inconclusive results are not listed. Calls of active or inactive are those of the source. How the source made its calls, unless noted: active means hit-call score of the fitted dose curve at least 0.9, where 1 is the maximum; inactive means score below 0.9.

Nuclear respiratory factor 1 (Homo sapiens), sequence (Q16656 whole entry, looked up): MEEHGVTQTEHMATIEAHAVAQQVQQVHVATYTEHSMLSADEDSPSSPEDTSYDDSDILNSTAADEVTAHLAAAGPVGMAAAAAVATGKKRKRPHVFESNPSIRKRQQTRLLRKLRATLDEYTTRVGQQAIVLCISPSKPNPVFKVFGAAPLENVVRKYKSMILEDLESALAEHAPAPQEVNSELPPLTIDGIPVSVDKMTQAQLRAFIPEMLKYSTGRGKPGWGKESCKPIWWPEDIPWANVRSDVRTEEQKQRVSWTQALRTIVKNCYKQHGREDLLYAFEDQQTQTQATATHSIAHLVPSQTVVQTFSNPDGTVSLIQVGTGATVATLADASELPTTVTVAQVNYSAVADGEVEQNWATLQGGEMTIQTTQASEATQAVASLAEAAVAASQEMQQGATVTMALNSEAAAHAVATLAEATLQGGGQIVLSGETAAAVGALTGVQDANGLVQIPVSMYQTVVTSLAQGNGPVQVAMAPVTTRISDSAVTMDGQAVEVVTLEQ
Transcriptional activator Myb (Homo sapiens), sequence (P10242 whole entry, looked up): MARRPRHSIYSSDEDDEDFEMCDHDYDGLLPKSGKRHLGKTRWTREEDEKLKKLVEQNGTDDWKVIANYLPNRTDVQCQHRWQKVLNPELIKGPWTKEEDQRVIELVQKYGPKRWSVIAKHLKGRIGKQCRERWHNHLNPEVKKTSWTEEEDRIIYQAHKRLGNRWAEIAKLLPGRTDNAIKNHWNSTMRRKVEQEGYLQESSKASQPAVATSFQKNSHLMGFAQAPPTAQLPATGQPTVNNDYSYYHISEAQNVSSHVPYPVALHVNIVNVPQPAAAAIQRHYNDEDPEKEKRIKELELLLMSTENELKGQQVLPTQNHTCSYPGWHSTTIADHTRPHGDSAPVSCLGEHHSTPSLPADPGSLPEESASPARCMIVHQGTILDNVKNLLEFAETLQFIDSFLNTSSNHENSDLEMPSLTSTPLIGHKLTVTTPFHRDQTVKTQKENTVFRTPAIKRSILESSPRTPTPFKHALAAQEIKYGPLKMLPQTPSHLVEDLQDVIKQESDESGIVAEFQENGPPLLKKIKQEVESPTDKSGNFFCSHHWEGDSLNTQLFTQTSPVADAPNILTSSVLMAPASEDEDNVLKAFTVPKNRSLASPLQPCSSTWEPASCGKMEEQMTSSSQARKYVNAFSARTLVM
Cellular tumor antigen p53 (Homo sapiens), sequence (P04637 whole entry, looked up): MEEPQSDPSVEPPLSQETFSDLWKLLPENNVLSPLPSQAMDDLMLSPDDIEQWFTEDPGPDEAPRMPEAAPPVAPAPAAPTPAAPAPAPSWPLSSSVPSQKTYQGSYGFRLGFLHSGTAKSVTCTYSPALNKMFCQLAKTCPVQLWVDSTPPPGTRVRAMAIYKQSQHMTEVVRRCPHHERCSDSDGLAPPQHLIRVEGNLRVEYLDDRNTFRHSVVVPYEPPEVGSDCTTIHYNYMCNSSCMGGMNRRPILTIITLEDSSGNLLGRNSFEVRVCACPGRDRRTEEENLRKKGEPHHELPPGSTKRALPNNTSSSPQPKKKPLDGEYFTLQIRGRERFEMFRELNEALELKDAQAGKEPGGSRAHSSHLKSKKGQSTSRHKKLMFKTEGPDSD
Oxysterols receptor LXR-beta (Homo sapiens), sequence (P55055 whole entry, looked up, the tested form may be a part): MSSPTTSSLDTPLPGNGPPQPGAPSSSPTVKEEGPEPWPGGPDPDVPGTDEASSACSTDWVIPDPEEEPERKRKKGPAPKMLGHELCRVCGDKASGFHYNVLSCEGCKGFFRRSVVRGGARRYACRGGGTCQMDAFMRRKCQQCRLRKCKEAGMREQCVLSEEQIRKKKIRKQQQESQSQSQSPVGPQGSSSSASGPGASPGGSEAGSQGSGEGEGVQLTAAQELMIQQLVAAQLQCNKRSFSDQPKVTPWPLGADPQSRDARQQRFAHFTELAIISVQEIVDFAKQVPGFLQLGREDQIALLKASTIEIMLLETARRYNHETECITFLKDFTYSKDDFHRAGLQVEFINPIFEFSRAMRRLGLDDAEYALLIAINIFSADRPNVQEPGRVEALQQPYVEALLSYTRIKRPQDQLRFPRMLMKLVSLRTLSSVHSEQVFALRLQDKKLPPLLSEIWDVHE
Estrogen-related receptor gamma (Homo sapiens), sequence (P62508 whole entry, looked up, the tested form may be a part): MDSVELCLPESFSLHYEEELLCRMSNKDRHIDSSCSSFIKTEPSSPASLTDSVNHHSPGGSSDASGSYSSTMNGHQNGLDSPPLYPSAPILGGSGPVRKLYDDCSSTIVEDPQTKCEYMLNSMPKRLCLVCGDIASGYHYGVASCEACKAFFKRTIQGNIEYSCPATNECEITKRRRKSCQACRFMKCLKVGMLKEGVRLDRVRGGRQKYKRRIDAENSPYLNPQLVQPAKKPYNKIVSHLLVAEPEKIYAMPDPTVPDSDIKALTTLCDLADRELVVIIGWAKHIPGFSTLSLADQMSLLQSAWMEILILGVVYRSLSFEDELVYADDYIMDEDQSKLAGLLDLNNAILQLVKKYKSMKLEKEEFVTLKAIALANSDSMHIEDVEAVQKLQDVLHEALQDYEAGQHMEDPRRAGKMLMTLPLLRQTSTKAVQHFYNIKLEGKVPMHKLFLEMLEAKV
Bile acid receptor (Homo sapiens), sequence (Q96RI1 whole entry, looked up, the tested form may be a part): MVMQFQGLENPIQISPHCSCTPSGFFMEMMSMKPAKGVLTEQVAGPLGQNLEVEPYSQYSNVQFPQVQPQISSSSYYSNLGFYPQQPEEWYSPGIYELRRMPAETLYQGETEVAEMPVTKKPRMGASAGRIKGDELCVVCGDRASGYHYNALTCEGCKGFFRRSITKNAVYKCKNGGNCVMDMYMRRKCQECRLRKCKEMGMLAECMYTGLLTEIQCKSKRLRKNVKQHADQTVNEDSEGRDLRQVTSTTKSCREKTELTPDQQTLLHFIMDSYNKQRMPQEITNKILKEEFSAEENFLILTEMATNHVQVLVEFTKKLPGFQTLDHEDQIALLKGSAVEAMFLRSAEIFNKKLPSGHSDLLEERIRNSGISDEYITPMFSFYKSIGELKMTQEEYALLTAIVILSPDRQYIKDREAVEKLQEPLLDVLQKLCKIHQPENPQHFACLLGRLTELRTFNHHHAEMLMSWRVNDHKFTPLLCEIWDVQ
Glucocorticoid receptor (Homo sapiens), sequence (P04150 whole entry, looked up, the tested form may be a part): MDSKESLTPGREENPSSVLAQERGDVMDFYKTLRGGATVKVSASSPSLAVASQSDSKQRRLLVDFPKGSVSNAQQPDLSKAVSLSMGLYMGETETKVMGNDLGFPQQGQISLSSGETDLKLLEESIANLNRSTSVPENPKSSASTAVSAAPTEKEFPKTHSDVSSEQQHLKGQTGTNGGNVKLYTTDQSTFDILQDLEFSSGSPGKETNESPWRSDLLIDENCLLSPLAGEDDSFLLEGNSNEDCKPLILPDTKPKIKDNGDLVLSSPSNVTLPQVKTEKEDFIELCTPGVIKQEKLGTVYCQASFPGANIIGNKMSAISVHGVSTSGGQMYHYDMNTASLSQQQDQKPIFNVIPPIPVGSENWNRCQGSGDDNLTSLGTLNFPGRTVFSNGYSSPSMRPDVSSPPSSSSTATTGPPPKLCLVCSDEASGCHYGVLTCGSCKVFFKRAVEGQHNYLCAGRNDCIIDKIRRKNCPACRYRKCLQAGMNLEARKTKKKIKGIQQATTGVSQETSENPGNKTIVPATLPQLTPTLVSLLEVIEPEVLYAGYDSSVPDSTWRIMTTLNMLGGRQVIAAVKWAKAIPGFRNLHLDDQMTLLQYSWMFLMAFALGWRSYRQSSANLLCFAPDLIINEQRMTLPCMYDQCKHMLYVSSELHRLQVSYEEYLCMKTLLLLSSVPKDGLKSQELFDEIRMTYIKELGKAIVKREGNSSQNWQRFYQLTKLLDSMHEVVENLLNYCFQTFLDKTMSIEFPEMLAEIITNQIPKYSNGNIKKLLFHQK
Oxysterols receptor LXR-alpha (Homo sapiens), sequence (Q13133 whole entry, looked up, the tested form may be a part): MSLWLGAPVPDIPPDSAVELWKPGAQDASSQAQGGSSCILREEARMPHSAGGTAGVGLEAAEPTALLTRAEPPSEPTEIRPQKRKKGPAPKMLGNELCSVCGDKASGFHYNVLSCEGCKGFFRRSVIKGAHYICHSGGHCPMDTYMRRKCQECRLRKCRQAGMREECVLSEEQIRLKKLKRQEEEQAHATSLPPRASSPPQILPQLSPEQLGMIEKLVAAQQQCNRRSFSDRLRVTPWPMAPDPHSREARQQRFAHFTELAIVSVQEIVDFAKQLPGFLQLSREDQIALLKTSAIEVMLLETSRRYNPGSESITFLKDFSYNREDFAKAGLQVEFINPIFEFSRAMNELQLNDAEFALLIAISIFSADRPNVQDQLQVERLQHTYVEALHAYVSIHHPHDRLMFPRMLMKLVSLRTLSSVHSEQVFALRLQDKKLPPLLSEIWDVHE

As to `O=C(Nc1ccccc1)Nc1cnns1`, the result in assay [1], in assay [2], in assay [3], in [4], in assay [5] and in [6] was inactive. The molecule was classed as inactive in assay [7], in [8], in assay [10], in assay [12], in [13] and in [14]. Moreover, the outcome in assay [15] was inactive. Also, the results for the AC50 in assay [9] and in assay [11] were 78.3 µM (active) and 71.8 µM (active), respectively.
Turning to `COP(=S)(OC)Oc1ccc([N+](=O)[O-])cc1`, the call in assay [16], in assay [4], in assay [5], in assay [6], in assay [17] and in [7] was inactive. Besides, the result in assay [8], in assay [9], in assay [10], in [18], in [19] and in assay [20] was inactive. Further, the call in assay [11], in assay [12], in assay [13] and in assay [15] was inactive. In assay [14], the AC50 was 33.1 µM (active).
As to `CCc1ccc(C(=O)NN(C(=O)c2cc(C)cc(C)c2)C(C)(C)C)cc1`, the molecule was called inactive in assay [1], in [2], in [3], in assay [6], in [17] and in assay [9]. Also, the outcome in assay [10], in assay [11], in assay [12], in assay [13] and in [15] was inactive. Further, the AC50 in assay [20] was 9.92 µM (active); in assay [14], 20 µM (active).

These data come from PubChem BioAssay (EPA / NIEHS).
